Data reported in PubChem BioAssay.

Target: Follistatin (Homo sapiens) (UniProt P19883)
Assay: follistatin binders on small-molecule microarrays, primary screen, biochemical, small-molecule microarray, 635/667 nm fluorescence (AID 1132)
Settings: FST binding, 635 nm fluorescence, higher = more signal

Follistatin (Homo sapiens), sequence (P19883 whole entry, looked up): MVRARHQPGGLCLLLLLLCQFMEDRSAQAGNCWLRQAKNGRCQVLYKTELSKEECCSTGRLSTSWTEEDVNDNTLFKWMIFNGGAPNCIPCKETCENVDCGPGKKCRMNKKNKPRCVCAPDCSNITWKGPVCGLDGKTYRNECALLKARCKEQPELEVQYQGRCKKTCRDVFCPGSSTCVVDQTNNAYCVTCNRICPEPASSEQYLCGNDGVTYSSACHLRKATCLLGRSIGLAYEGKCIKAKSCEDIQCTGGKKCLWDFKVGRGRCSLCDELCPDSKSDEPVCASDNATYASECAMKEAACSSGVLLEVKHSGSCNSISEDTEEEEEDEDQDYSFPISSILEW

Row | SMILES | composite z-score
1 | C=CC[C@H](OC(=O)Nc1ccc(SC)cc1)c1ccc(O)c2ccccc12 | 1.36
2 | O=C1O[C@@H](c2ccccc2)[C@@H](c2ccccc2)N2[C@@H](c3ccc(OCCO)cc3)[C@]3(C(=O)Nc4ccc(C#CC5=CCCCC5)cc43)[C@@H](C(=O)NC[C@H](O)c3ccccc3)[C@H]12 | 1.42
3 | O=C1O[C@H](c2ccccc2)[C@H](c2ccccc2)N2[C@H]1[C@@H](C(=O)O)[C@]1(C(=O)Nc3ccc(C#CCCO)cc31)[C@H]2c1ccccc1OCCO | 0.622
4 | CC(C)c1ccc(NN2C(C(O)c3ccc(C#N)cc3)C=CC3C(=O)N(c4ccccc4)C(=O)C32)cc1 (stereo not given) | 1.01
5 | C[N+](C)(C)CCCC[C@@H]1NC(=O)[C@@H]2C[C@H](C(=O)NCCCCCCN)[C@H](c3cccc(OCCO)c3)N2C1=O | 0.976
6 | CC(C)[Si]1(C(C)C)OCc2cc(C3CC3)nc(-c3ccc(Oc4ccccc4)cc3)c21 | -0.538
7 | COCCOC(=O)N1C(=O)[C@@]2(c3cc(C#CC4(O)CCCCCC4)ccc31)[C@H](c1ccc(O)cc1)N1[C@H](c3ccccc3)[C@H](c3ccccc3)OC(=O)[C@H]1[C@@H]2C(=O)N1CCN(c2ncccn2)CC1 | 1.06
8 | COC(=O)c1c(CC[C@@H](CO)NC(=O)N[C@@H](C)Cn2cc(-c3ccccn3)nn2)oc(C(C)=O)c1C(=O)OC | 1.28
9 | CCOC(=O)[C@@H]1CCCCN1C(=O)C(=O)OC | 0.479
10 | CN(C)c1ccc(C(O)C2C=CC3C(=O)NC(=O)C3N2Nc2ccccn2)cc1 (stereo not given) | 1.32
11 | CC#CCO[Si](C#Cc1ccccc1)(C(C)C)C(C)C | -0.711
12 | CC(=O)N1CC2(CC2)CC1c1ccccc1 (stereo not given) | -0.0582
13 | COCCOC(=O)N1C(=O)[C@@]2(c3cc(C#CCC(C(=O)OC)C(=O)OC)ccc31)[C@H](c1ccc(OCCO)cc1)N1[C@H](c3ccccc3)[C@H](c3ccccc3)OC(=O)[C@H]1[C@@H]2C(=O)N1CCc2cc(OC)c(OC)cc2C1 | 1.37
14 | C=CCC(OC(C)=O)[C@@H]1[C@@H](N(Cc2cccc3ccccc23)C(=O)Cc2ccc(F)cc2)c2cc(OCCCO)ccc2N1C(=O)c1ccc2ccccc2c1 (stereo not given in full) | 0.7
15 | CN1C2C=C(CCCO)C(C3C(=O)N(C(N)=O)C(=O)C32)C1C1CC1 (stereo not given) | -0.0169
16 | CCCN1C(=O)[C@]2(Cc3ccccc31)N=C(c1ccc(OCCCO)cc1)O[C@@H]2c1ccccc1 | 1.3
17 | NCCCCCNC(=O)[C@@H]1C[C@@H]2C(=O)N[C@@H](CCCCN)C(=O)N2[C@@H]1c1ccc(O)cc1 | 1.42
18 | Cc1ccc(C(C)CC(O)C2C=CC3C(=O)N(c4ccccc4)C(=O)C3N2Nc2ccccc2)o1 (stereo not given) | 1.03
19 | CCCNC(=O)[C@@H]1c2ccccc2C(=O)N(Cc2ccc(OC(F)(F)F)cc2)[C@H]1c1ccc(CO)cc1 | 0.887
20 | CC(C)C(CO)N1C(=O)[C@@H]2[C@H]3C(=O)OCC=C[C@H]3OC23C=CCN(c2ccc(Cl)cc2)C(=O)[C@@H]13 (stereo not given in full) | -0.728
21 | CC(C)c1ccc(NN2C(C(O)c3ccc(F)cc3)C=CC3C(=O)N(c4ccccc4)C(=O)C32)cc1 (stereo not given) | 1.16
22 | OCCCC1=CC(c2ccc(CN3CCCC3)cc2)N(Cc2cc3c(cc2Br)OCO3)CC1 (stereo not given) | 1.07
23 | COc1cc2c(cc1O)C(c1cccs1)N(Cc1cc3c(cc1Br)OCO3)CC2 (stereo not given) | 1.08
24 | CCCNC(=O)[C@@]1(Sc2ccc(C)cc2)CC(=O)N(C2Cc3ccccc3C2)[C@@H]1c1ccc(CO)cc1I | 1.01
25 | CC(C)=C1C(=O)C(c2ccccc2)=C2CN3C(=O)N(CCc4ccccc4)C(=O)[C@]3(Cc3ccc(C(F)(F)F)cc3)[C@H]21 | 0.0359
26 | COc1cccc(C)c1NC(=O)O[C@H]1[C@H](OC(=O)Nc2ccccc2-c2ccccc2)[C@H](OC(=O)Nc2ccccc2-c2ccccc2)[C@@H](OC)O[C@@H]1CO | 1.35
27 | COCCCNC(=O)[C@@]1(CCC(=O)OC(C)(C)C)N=C(c2ccc(OCCCO)cc2)O[C@H]1c1ccccc1N=[N+]=[N-] | 1.1
28 | COc1cc2c(cc1O)C(c1ccc(CN3CCCC3)cc1)N(Cc1cc3c(cc1Br)OCO3)CC2 (stereo not given) | 0.0395
29 | CCCC[C@@H](O)C1=C(COC)C[C@H]2C(=O)N(C)C(=O)[C@H]2[C@H]1CO | 0.504
30 | COC(=O)C(CC#Cc1ccc2c(c1)[C@]1(C(=O)N2)[C@H](c2ccc(O)cc2)N2[C@H](c3ccccc3)[C@H](c3ccccc3)OC(=O)[C@H]2[C@@H]1C(=O)NC[C@H](O)c1ccccc1)C(=O)OC | 1.21
